Pf Dd2 inh: inhibitors of Plasmodium falciparum Dd2 growth. Potency, µM (series often up to 28.9 µM), without a hit: top-dose activity, negative = inhibition, actives largely listed as inhibitors. hit rate 4.3% among 120,000. P. falciparum Dd2 growth, SYBR Green, 72 h. AID 1347417; active means well fitted inhibition curve with a large enough effect;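 further: plate controls were DMSO vehicle for no effect and reference drug for full effect; nearly all actives have a fitted effect of over 65% in size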
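Readout: SYBR Green fluorescence, 485 nm excitation, 535 nm emission, after ~16 h lysis at 37C. Before that, Dd2-infected red cells (2.5% hematocrit) grew 72 h with compound, 29 uM top final concentration.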
* marks the source's active call; other numbers are inactive results; i = inactive; [ ] = dose if it differs, or a comment. The full list was thinned out, with hits kept by preference. Potency means the concentration at half of the fitted maximal effect.

SMILES	Pf Dd2 inh
CCN1CCN(CCCNC(=O)CCC[C@H]2NC[C@@H]3C[C@H]2CN(Cc2ccccc2)C3)CC1	11.4%
Cc1cc(=O)n(CC(=O)Nc2ccc(C)c(C)c2)c(N(C)Cc2ccccc2)n1	i
COc1ccc(-c2nc3c(c(=O)[nH]2)CCN(C(=O)Nc2cc(F)cc(F)c2)C3)cc1	i
CCNC(=O)N1C[C@@H]2OCC(=O)N(C(C)C)[C@@H]2C1	5.9%[44.1 µM]
Cc1cc(C(=O)NCC23CCCC=C2NC(=O)CC3)n(C)n1 (centres undefined)	-22.9%
COc1cc2cc(CNc3ccccc3)c(=O)n(CC(=O)Nc3cc(C)cc(C)c3)c2cc1OC	11.2µM*
COc1ccc(NCc2cc3cc4c(cc3n(CC(=O)Nc3cc(C)cc(C)c3)c2=O)OCO4)cc1	-5.9%
CCOC(=O)c1ccc(N2C(=O)c3[nH]nc(-c4ccc(OCC)cc4)c3C2c2cccs2)cc1 (centres undefined)	2.82µM*
NCC(C1CCCCC1)N1CCCC1 (centres undefined)	-9.9%[44.1 µM]
Cc1ccc(NC(=O)C(=O)NCC(c2cccnc2)N2CCN(Cc3ccccc3)CC2)cc1C (centres undefined)	5.62µM*
COCCNC(=O)c1nc2nc(-c3ccccc3)c(Cl)cc2n1C	i
CCOc1ccccc1NC(=O)C1=C(C)Nc2ncnn2C1c1cccs1 (centres undefined)	1.1%
CNC(=O)c1ccc(CN2CCCC(CCc3ccccc3C(F)(F)F)C2)o1 (centres undefined)	7.94µM*
COCCn1c(=O)c2c(n1Cc1ccccc1)CN(Cc1cccnc1OC)CC2	-16.0%[44.1 µM]
Cc1ccc(C)c(C(=O)N2C[C@@H](CO)[C@H](c3ccncc3)C2)c1	i
CC(=O)N1CCN(c2ccc(Cl)nn2)C(=O)C1	11.2%[44.1 µM]
COC(=O)CNC(=O)N1CCC(N2C(=O)C(OCC3CC3)C23CCCCC3)CC1 (centres undefined)	-17.4%
Cc1ccc(Sc2c(C)nn(C(=O)c3ccc(Br)cc3)c2C)cc1	26.9%
Cc1ccc(C(=O)N2CCC3(CC2)NC(=O)N(c2ccc(F)cc2)N3)s1	i
Cc1nn(-c2ccccc2)c(Oc2ccccc2F)c1CCC(=O)NC1CC1	i
CCC1Oc2ccc(NC(=O)c3c(F)cccc3F)cc2CN(Cc2ccc3c(c2)OCO3)C1=O (centres undefined)	i
Cc1cc(CNC(=O)C2CC(=O)N(c3ccc(C(C)C)cc3)C2)no1 (centres undefined)	-8.9%
Cc1cccc(OCC(O)Cn2c(=N)n(CCN3CCCCC3)c3ccccc32)c1 (centres undefined)	10µM*
CN(Cc1cccnc1)C(=O)CCC[C@H]1NC[C@@H]2C[C@H]1CN(Cc1ccccc1)C2	-8.7%
COc1ccc(-c2nc(C)c(C)cc2C#N)c2cccnc12	-1.2%
SMILES	Pf Dd2 inh
COC(=O)c1cc2sccc2n1Cc1ccccc1	30.7%
COC[C@@H]1[C@@H](NC(=O)c2ccc3c(c2)ncn3C)[C@@H]2CCO[C@H]12	-20.8%
COc1ccc(-c2ccc3nc(-c4cccc(F)c4)oc3c2)c(OC)c1OC	i
Cc1cccc(CNC(=O)[C@H]2CCC[C@H]2NC(=O)c2cnc(C)cn2)c1	-5.0%
O=C(C1CCCCC1)N1CCC(Cc2ccccc2)(C(=O)O)CC1	7.0%
CCc1ccc(C2C(C(=O)Nc3ccccc3OC)=C(C)Nc3c(C(=O)Nc4ccc(C)cc4)cnn32)cc1 (centres undefined)	11.2µM*
CC(C)c1nnc(C2CN(C(=O)c3ccc(F)cc3)CC23CCOCC3)o1 (centres undefined)	-1.6%
CC(C)(C)C(=O)Nc1nc2c(s1)C[C@@H]1[C@](C)(CO)[C@H](O)CC[C@@]1(C)[C@@H]2CC(=O)NC1CC1	i
O=C(Cn1ccn2nc3c(c2c1=O)CCCC3)NCCc1ccccc1	i
CC1CCN(C(=O)Cn2cc(SCC(=O)Nc3ccccc3)c3ccccc32)CC1	-21.1%
CCNC(=O)N1CCc2cc(OC)c(OC)cc2C1CNC(=O)C1CC1 (centres undefined)	-5.4%
CC(=O)N[C@@H]1CCNC[C@@H]1c1nc(-c2ccccc2)no1	i
O=[S+]1([O-])NCC2(CCN(Cc3cccc4ccccc34)C2)Nc2ccccc21 (centres undefined)	12.6µM*
O=C(NCCc1cccs1)C1CCCN(c2cnn(Cc3ccccc3)c(=O)c2)C1 (centres undefined)	-28.0%
O=C(c1nccc2ccccc12)N1CC(CO)C2(CCNCC2)C1 (centres undefined)	14.1%
CCc1ccc(-c2nc3cc(NC(=O)c4ccc(C)c(C)c4)ccc3o2)cc1	-12.2%
O=C(NCC1Cn2cccc2CN1Cc1ccccc1)c1cncc(Br)c1 (centres undefined)	10µM*
C#CCN(C)CC[C@@H]1CC[C@H](O)[C@@H](C(=O)N(C)Cc2ccccc2)O1	-12.4%[44.1 µM]
COCC(=O)N[C@H]1CC[C@]2(C)CCC([C@H](C)C(=O)NCc3ccc(OC)c(OC)c3)[C@H](O)[C@H]2[C@@H]1C (some centres undefined)	15.7%
O=C1CCN(C(=O)CCCc2c[nH]c3ccccc23)CCCOCCN1	-21.1%
COc1ccc(-c2cc3c(ccn3C)c(C(=O)NCCc3cnc[nH]3)n2)cn1	i
COc1ccccc1CNC(=O)C1CCN(c2nnc(C)c3c(C)n(-c4ccccc4)nc23)CC1	-4.3%
CCOc1ccc2nc(N(Cc3cccnc3)C(=O)C3CCCCC3)sc2c1	2.24µM*
CC(C)CCNC(=O)c1nn(C)c2c1CSc1ccccc1-2	-20.1%
CN1CCCN(CC(=O)N2C[C@H](NS(C)(=O)=O)[C@@H](C3CC3)C2)CC1	-1.5%
SMILES	Pf Dd2 inh
C=CCN1CCN(C(=O)CN2CC3CC(C2)[C@H]2CCCC(=O)N2C3)CC1 (some centres undefined)	8.4%
CO[C@@](C(=O)N1CCOC[C@H]1c1ncc(-c2ccccc2)[nH]1)(c1ccccc1)C(F)(F)F	i
Cc1cc(C)cc(NC(=O)Cn2c(N3CCCCC3)nc(C)c(C)c2=O)c1	i
COc1ccccc1N1CCN(Cc2ccc(=O)n(C)c2)CC1	3.6%
O=C(C1CC1)N1CCc2cc(Br)cc(S(=O)(=O)N3CCN(c4cccc(Cl)c4)CC3)c21	-6.8%
Cc1ccc2nc(-c3ccco3)c(Nc3ccc4c(c3)OCCO4)n2c1	-5.0%
CN(CC1CCOCC1)C(=O)c1cccc(F)c1	37.5%
CCCOc1cccc(C2c3c(-c4ccccc4O)n[nH]c3C(=O)N2Cc2ccco2)c1 (centres undefined)	5.62µM*
CN(C)C(=O)c1cccnc1OC1CCN(C(=O)c2cccc(Br)c2)C1 (centres undefined)	8.1%
CCCn1c2ccccc2c2cnn(CC(=O)NC(C)CC)c(=O)c21 (centres undefined)	4.8%
CCn1nc(C)c(CN2C[C@@H](CO)[C@H](c3nc(COC)no3)C2)c1C	14.7%
Cc1nc(N2CCC(NC(=O)c3cccs3)CC2)cc(C(F)(F)F)n1	5.01µM*
COc1ccc(CNCCC(c2ccc3c(c2)OCO3)c2ccccc2OC)cc1 (centres undefined)	5.01µM*
